# This is part of a sample that, as a whole, favours compounds with a hit. Of some 79,000 tested, about 15% had one in any assay. Values without a mark were called inactive. Calls of active or inactive are those of the source. Rule as the data show it: active = growth inhibition above about 70%; inactive = the rest.
# Legend:
# [1] = NCI Yeast Anticancer Drug Screen. Data for the rad50 strain (AID 155);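 also: 0% = growth of vehicle-only cultures of the same strain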; conditions: S. cerevisiae rad50 strain growth inhibition, hits give high values
# Procedure, shortened: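 A DNA repair-deficient yeast mutant serves as the test organism; compound-induced growth inhibition is calculated against vehicle-treated cells.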
# [2] = NCI Yeast Anticancer Drug Screen. Data for the mec2-1 strain (AID 157); conditions: S. cerevisiae mec2-1 strain, hits give high values
# Procedure, shortened: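 Test agents were screened against the mec2-1 yeast strain, with defined DNA repair or cell cycle alteration. Growth was scored as inhibition against vehicle-only controls.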
# [3] = NCI Yeast Anticancer Drug Screen. Data for the sgs1 mgt1 strain (AID 161);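 also: 0% = growth of cultures given vehicle only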; conditions: S. cerevisiae sgs1 mgt1 strain, hits give high values
# Procedure, shortened: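 Genetically altered yeast, compound exposure, growth inhibition relative to vehicle.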
# [4] = NCI Yeast Anticancer Drug Screen. Data for the cln2 rad14 strain (AID 165);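 also: 0% = growth equal to vehicle treated cultures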; conditions: S. cerevisiae cln2 rad14 strain, hits give high values
# Procedure, shortened: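 Growth of compound-exposed yeast (cln2 rad14 genotype) measured and expressed as inhibition relative to vehicle.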
# [5] = NCI Yeast Anticancer Drug Screen. Data for the bub3 strain (AID 167); conditions: S. cerevisiae bub3 mutant strain, hits give high values
# Procedure, shortened: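 Inhibition values come from growth of compound-treated mutant yeast normalised to vehicle-treated controls.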
# [6] = NCI Yeast Anticancer Drug Screen. Data for the mlh1 rad18 strain (AID 175); conditions: S. cerevisiae mlh1 rad18 strain growth inhibition, hits give high values
# Procedure, shortened: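 In this whole-cell yeast screen, a strain with altered DNA damage repair is challenged with compound, and its growth is measured against matched vehicle-treated controls.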
# [7] = at 5.0 µM (retest, dose inferred, filed as 0.5)
# [8] = at 50.0 µM (retest, dose inferred, filed as 5.0)
SMILES,"growth inhibition [1, 7] [%]","growth inhibition [1, 8]",growth inhibition ([1]; at 50.0 µM),"growth inhibition [2, 7] [%]","growth inhibition [2, 8]",growth inhibition ([2]; at 50.0 µM),"growth inhibition [3, 7] [%]","growth inhibition [3, 8]",growth inhibition ([3]; at 50.0 µM),"growth inhibition [4, 7] [%]","growth inhibition [4, 8]",growth inhibition ([4]; at 50.0 µM),"growth inhibition [5, 7] [%]","growth inhibition [5, 8]",growth inhibition ([5]; at 50.0 µM),"growth inhibition [6, 7] [%]","growth inhibition [6, 8]",growth inhibition ([6]; at 50.0 µM)
COc1ccccc1C1c2cc3c(cc2OC2(OC)COC(=O)C12)OCO3 (configuration not stated),24,58%,9.85%,22,42%,0%,11,42%,1.95%,20,35%,17%,32,54%,17.2%,23,69%,22%
C=C1C[C@H](O)[C@H]2C(C[Se]c3ccccc3)C(=O)O[C@@H]2[C@H]2[C@H](C)C(O)C[C@@H]12 (some centres not stated),2,35%,43.6%,2,-7%,20.6%,9,61%,17.2%,-2,8%,-32.1%,-5,21%,21.8%,0,32%,86.5% (active)
O=C(CCBr)NC(=O)Oc1cccc2ccccc12,1,17%,87.2% (active),1,29%,97.2% (active),5,55%,91.3% (active),4,11%,28.1%,-8,18%,85.6% (active),2,65%,95.3% (active)
CCCCCCCOC(=O)c1cc2cc(C(CC)C(CC)c3ccc(O)cc3)ccc2oc1=O (configuration not stated),23,47%,83.1% (active),37,23%,91.3% (active),47,65%,82% (active),30,74% (active),87.4% (active),11,45%,68.9%,41,57%,88.9% (active)
CCOC(=O)c1c(Cl)nnc(-c2ccccc2)c1-c1ccccc1,0,98% (active),98.2% (active),1,99% (active),96.2% (active),-2,98% (active),96.3% (active),1,97% (active),92.3% (active),13,98% (active),97.5% (active),-1,98% (active),98% (active)
COc1ccc(N2CCN(CC(O)COc3cc4c(c5c3CCCC5)CCCC4)CC2)cc1 (configuration not stated),15,98% (active),45.4%,17,98% (active),99% (active),22,97% (active),54.7%,6,98% (active),84.2% (active),13,97% (active),92% (active),9,96% (active),77.6% (active)
Cc1cc(O)cc(C)c1[N+](=O)[O-],5,25%,55%,0,24%,49.8%,-6,41%,79.6% (active),-1,20%,23.6%,-1,36%,29.3%,4,41%,63.5%
COC1=C(OC)C(=O)C(SCc2ccco2)=CC1=O,37,98% (active),50.6%,29,99% (active),73.3% (active),53,99% (active),77.3% (active),51,90% (active),36.9%,56,99% (active),62.1%,28,77% (active),65%
O=C(CC1C=Cc2ccccc2N1C(=O)c1ccccc1)c1ccccc1 (configuration not stated),1,85% (active),83% (active),-4,76% (active),76.5% (active),-7,82% (active),37.8%,-17,77% (active),73% (active),21,93% (active),86% (active),-2,87% (active),88.5% (active)
